In PubChem BioAssay (EPA / NIEHS):
Records with an inconclusive call do not appear. Active and inactive are the calls of the source. How the source made its calls: active means hit-call score of the fitted dose curve at least 0.9, where 1 is the maximum; inconclusive means response in the unintended direction; inactive means score below 0.9.

Experiment: ATG_M_19_TRANS: Attagene TRANS-FACTORIAL HepG2 Assay for M19 Transcription Factor (Internal Marker) (AID 2282974)
Conditions: HepG2 Attagene TRANS-FACTORIAL M19 internal marker reporter
Method: ATG_TRANS is a cell-based, multiplexed-readout assay that uses HepG2, a human liver cell line, with measurements taken at 24 hours after chemical dosing in a 24-well plate.ATG_M_19_TRANS is one of 30 assay component(s) measured or calculated from the ATG_TRANS assay. It is designed to make measurements of mRNA induction, a form of inducible reporter, as detected with fluorescence intensity signals by Reverse transcription polymerase chain reaction (RT-PCR) and Capillary electrophoresis technology.Data from the assay component ATG_M_19_TRANS was analyzed into 1 assay endpoint. This assay endpoint, ATG_M_19_TRANS, was analyzed in the positive analysis fitting direction relative to DMSO as the negative control and baseline of activity. Using a type of inducible reporter, measures of mRNA for gain-of-signal activity can be used to understand the background control at the transcription factor-level as they relate to the gene . Furthermore, this assay endpoint can be referred to as a secondary readout, because this assay has produced multiple assay endpoints where this one serves a background control function. To generalize the intended target to other relatable targets, this assay endpoint is annotated to the background measurement intended target family, where the subfamily is internal marker.
Human liver HepG2 cells are transiently transfected with multiple reporter transcription units (MRTUs) in 6-well plates using FuGene 6 reagent (Roche; 3 ml FuGene/1 mg DNA). The MRTU constructs are regulated by a cis-regulating element (promoter). […] A major difference between the CIS and TRANS system is that in CIS activities of endogenous TFs are measured, whereas the TRANS assay evaluates changes in activities of exogenous, chimeric NR-Gal4 proteins. […] At the end of 24 hour incubation, total RNA was isolated using TriZol reagent (Invitrogen). The isolated RNA is then reverse-transcribed using oligo(dT) primer and Mo-MLV reverse transcriptase (Invitrogen) with DNAse I (Ambion) treatment for 30 min. The one-tenth of the produced cDNA was amplified by PCR using Taq DNA polymerase (Invitrogen) and two reporter sequence-specific primers. The PCR products were fluorescently labeled by primer extension with 6-arboxyfluorescein (6-FAM) 5'-labeled reporter sequence-specific primer (2 min at 95 C, 20 s at 68 C and 10 min at 72 C) and these products were digested with 5U of HpaI (New England Biolabs) for 2h at 37 C. The fragments were purified using Qiaquick PCR columns (Qiagen), analyzed on an ABI 3130xL genetic analyzer (Applied Biosystems) with peak positions identified by using a set of X-rhodamine (ROX)-labeled MapMarker1000 molecular weight standards (BioVentures). The raw capillary electrophoresis data was processed using Attagraph software (Attagene).

outcome, inactive:
Cc1cc(F)ccc1-c1cc(N2CC[C@@H](O)[C@H]2CO)ncc1N(C)C(=O)C(C)(C)c1cc(C(F)(F)F)cc(C(F)(F)F)c1
c1ccc2n[nH]nc2c1
Cc1ncc(CO)c(CO)c1O
OC12N=C(c3ccccc3)SC1Cc1cc(Cl)ccc12 (stereo not given)
O=C=NCCCCCCN=C=O
CCCCCc1ccc(N)cc1
CCCCOC(=O)CC(CC(=O)OCCCC)(OC(C)=O)C(=O)OCCCC
OCCO
Oc1ccc2ccccc2c1
CC1(C)NC(=O)N(c2ccc([N+](=O)[O-])c(C(F)(F)F)c2)C1=O
CCCCCCCCCC(=O)O
COc1ccc2cc(S(=O)(=O)N[C@H](CC(=O)N[C@H](Cc3ccc(CN4[C@H](C)CCC[C@@H]4C)cc3)C(=O)N(C)C(C)C)c3ccc4c(c3)OCO4)ccc2c1
Cc1cc2c(cc1C(F)(F)F)N(C(=O)Nc1ccc(Oc3cccnc3C)nc1)CC2
CO[C@H]1/C=C/O[C@@]2(C)Oc3c(C)c(O)c4c(O)c(c(/C=N/N5CCN(C)CC5)c(O)c4c3C2=O)NC(=O)/C(C)=C\C=C\[C@H](C)[C@H](O)[C@@H](C)[C@@H](O)[C@@H](C)[C@H](OC(C)=O)[C@@H]1C
Cc1ccc2oc(CN(Cc3ccccc3)C(=O)Nc3c(F)cc(F)cc3F)c(-c3ccc(Cl)cc3)c2c1
Cc1cccc2ccccc12
CCCCCCCCN(C)CCCCCCCC
CCCOC(=O)c1cc(O)c(O)c(O)c1
Oc1ccccc1
NC(=O)c1nc(-c2cccc(-c3cc(F)ccc3OCC(F)(F)C(F)(F)F)c2)n[nH]1
CC[C@H](NC(=O)c1cc(F)ccc1NS(=O)(=O)c1cccc2cccnc12)c1ccccc1
C[C@]12CC[C@@H]3c4ccc(O)cc4CC[C@H]3[C@@H]1CC[C@H]2O
CCCCCCCCCCCC[N+](C)(C)C
CCCCCCCCOc1ccc(C(=O)c2ccccc2)c(O)c1
O=C(O)Cn1c(=O)n(Cc2ccc(Br)cc2F)c(=O)c2ccc(Cl)cc21
O=C(O)Cc1cc(I)c(Oc2ccc(O)c(I)c2)c(I)c1
CC(=O)N1CCN(c2ccc(OC[C@H]3CO[C@](Cn4ccnc4)(c4ccc(Cl)cc4Cl)O3)cc2)CC1
O=CCCCC=O
CCCCOC(=O)c1ccc(O)cc1
CN(C)c1ccc(C(=C2C=CC(=[N+](C)C)C=C2)c2ccc(N(C)C)cc2)cc1
O=C(Nc1ccc(Cl)cc1)Nc1ccc(Cl)c(Cl)c1
C[C@]12CC[C@@H]3c4ccc(O)cc4CC[C@H]3[C@@H]1CCC2=O
O=c1c(-c2ccc(O)cc2)coc2cc(O)cc(O)c12
CN1C(=O)N(c2ccccc2Br)Cc2cnc(Nc3ccc4c(c3)OCC(CO)O4)nc21 (stereo not given)
COc1cccc([C@H](O)C2CCN(CCc3ccc(F)cc3)CC2)c1OC
O=C1O[C@H]([C@@H](O)CO)C(O)=C1O
O=C1CCC(C2CCCCC2)CC1
CC(O)CC(C)(C)O (stereo not given)
c1ccc(C[n+]2cccc3ccccc32)cc1

AC50, active:
CCCCCCCCCCCO 158 µM
